# According to PubChem BioAssay AID1458 (National Center for Advancing Translational Sciences (NCATS), 2008):
# Among all 210,000 compounds or so, about 5,900 (2.8%) were called active. Where a call stands in place of a potency, no number is given. Roughly 5% stayed inconclusive and do not appear here. This is one part of a sample in which actives are shown more often than they occur. Calls follow the shape of the dose curve; as a rule, active = well fitted activation curve with a large enough effect; inconclusive = small, poorly fitted or top-dose-only effect; inactive = no such curve, though single readings can be large or run the other way.
# Test: qHTS Assay for Enhancers of SMN2 Splice Variant Expression; also: nearly all actives have a fitted effect of over 55% in size
# Conditions: HEK293 SMN2-luciferase splicing reporter, luminescence, 30-36 h; series mostly up to 46.1 µM
# In short: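 HEK293 cells carry an SMN2 minigene-luciferase reporter in which exon 7 inclusion puts luciferase in frame. Cells were seeded at 2000 cells/well, attached for 10-12 hours, then exposed to compounds for 30-36 hours at 37C before ONE-Glo luminescence.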
# Potency is read from the fitted curve at half-maximal effect.
row,SMILES,Potency
1,CCc1cccc(OC2OC(CO)C(O)C(O)C2NC(C)=O)c1 (configuration not stated),inactive
2,Fc1ccc2c(c1)C(c1cccnc1)=NNC(c1cccs1)=N2,inactive
3,CCn1cc(C(=O)N2CCN(c3cc(C)ccc3C)CC2)c(=O)c2cc(S(=O)(=O)N(C)C3CCCCC3)ccc21,inactive
4,Cc1ccc(C(=O)CSc2nc3ccccc3c(=O)n2N)o1,15.8 µM (active)
5,C/C=C(\C)C(=O)O[C@H]1CC(C)=C2C(=O)C=C(C)C2[C@@H]2OC(=O)[C@@](C)(OC(=O)C=C(C)C)C21 (some centres not stated),inactive
6,COc1ccc2nc(SCc3ccccc3)nc(C)c2c1,11.2 µM (active)
7,CCOC(=O)c1cc(NC(=O)c2ccc(F)cc2)c(=O)n2c1oc1ccccc12,inactive
8,COC(=O)c1ccc(CN2CCC(CO)(Cc3ccc(OC)cc3)CC2)cc1,inactive
9,Cc1nn(C(=O)c2ccoc2C)c(N)c1-c1ccccc1,12.6 µM (active)
10,CS(=O)(=O)NCc1ccc(C(=O)NCc2ccccc2)cc1,inactive
11,CCOC(=O)c1ccc(NC(=O)CCn2c(=O)oc3ccccc32)cc1,inactive
12,COc1cccc(CNC(=O)CCC(=O)N2CC3CCCN3c3ccccc32)c1 (configuration not stated),inactive
13,O=C(CSc1ncc(S(=O)(=O)c2ccc(Br)cc2)c(=O)[nH]1)Nc1ccc2c(c1)OCCO2,inactive
14,CCCC(=O)Nc1cccc(-c2cn3ccsc3n2)c1,inactive
15,COC(=O)CSc1nccc(-c2cccs2)n1,inactive
16,CC1=C(C(N)=O)C(c2ccc3c(c2)OCO3)n2nc(-c3cccc(C)c3)nc2N1 (configuration not stated),inactive
17,Cc1ccnc(Nc2nc3ccccc3s2)n1,3.55 µM (active)
18,COCCNc1nc(N)c([N+](=O)[O-])c(NCCO)n1,inactive
19,Cc1n[nH]c(C)c1S(=O)(=O)N1CCCC(C(=O)Nc2ccc(Br)cc2)C1 (configuration not stated),inactive
20,CCOc1ncccc1C(=O)OCc1cn2cc(Cl)ccc2n1,inactive
21,COc1ccc(NC(=O)c2ccc3oc(=O)c(S(=O)(=O)c4ccc(F)cc4)cc3c2)c(OC)c1,inactive
22,c1ccc(-n2ncc3c(N4CCCC4)ncnc32)cc1,inactive
23,Cc1nn(CCOc2ccccc2)c(=O)n1-c1ccccc1F,17.8 µM (active)
24,NNC(=O)c1ccc(Cl)cc1Cl,inactive
25,O=C(NNC(=O)c1ccc(Cl)cc1Cl)c1cccs1,12.6 µM (active)
26,Cc1cccc(C(C)C)c1NC(=O)C(NS(=O)(=O)c1cccc2nsnc12)c1ccccc1 (configuration not stated),inactive

row,SMILES,Potency
1,CCOC(=O)c1ccc(NC(=O)CC2C(=O)N(c3cccc(OC)c3)C(=O)N2C2CCCCC2)cc1 (configuration not stated),inactive
2,CCOc1ccc(S(=O)(=O)N(CC(=O)NCCSCc2ccc(C)cc2)c2ccccc2)cc1,inactive
3,Cc1ccccc1CNC(=O)Cn1c(C)c2cnn(-c3ccccc3)c(=O)c2c1C,inactive
4,CC(C)Oc1ccc(CNC(=O)C2CCN(c3nc4ccccc4n(C)c3=O)CC2)cc1,inactive
5,CCOc1ccc(CCNC(=O)CN(c2ccc(C)cc2)S(=O)(=O)N(C)C)cc1OCC,inactive
6,O=C(Nc1ccc(OC(F)(F)F)cc1)C1CCCN(S(=O)(=O)c2ccc(Br)s2)C1 (configuration not stated),inactive
7,CCCN1CCN(CCCNC(=O)CN2C(=O)COc3ccccc32)CC1,inactive
8,CCOc1ccccc1NC(=O)Cn1c(=O)n(-c2cccc(C)c2)c(=O)c2c1c1cc(OC)ccc1n2C,inactive
9,O=C(COc1ccc(Cl)cc1)N(Cc1ccco1)Cc1ccco1,inactive
10,COc1cccc(OCC(=O)Nc2ccccc2C(N)=O)c1,11.2 µM (active)
11,c1ccc(-c2cn3cccnc3n2)cc1,inactive
12,Cc1cccc(NC(=O)c2ccccc2NC(=O)C(C)(C)C)n1,inactive
13,COc1ccccc1C(=O)NCCn1cc(SCc2ccccc2Cl)c2ccccc21,inactive
14,CCOc1ccc(C(=O)/C=C/c2cn(CC(O)CN3CCCCCC3)c3ccccc23)cc1 (configuration not stated),inactive
15,NC(=NC(=O)c1ccccc1)N1CCOCC1,inactive
16,C=Cc1ccc(Cn2c(C(=O)OC)cc3sc(C)cc32)cc1,inactive
17,Cc1ccc(-n2nc(C)c(C(=O)O)c2-n2cccc2)cc1,inactive
18,O=C(NCc1cccnc1)c1cccc(-c2cc3ccccc3oc2=O)c1,inactive
19,CC(=O)Nc1ccc(NC(=O)CSc2nnc3c4cc(Br)ccc4n(C)c3n2)cc1,inactive
20,C/C=C/c1ccc(OCCOc2ccc(C=O)cc2OC)c(OC)c1,inactive
21,Cc1ccc(C)c(Cn2c(C(=O)O)c(CNCc3cccs3)c3ccccc32)c1,inactive
22,COc1cccc(-c2nc3n(n2)C(c2ccccc2Cl)C(C(N)=O)=C(C)N3)c1 (configuration not stated),15.8 µM (active)
23,CCOC(=O)c1c(NC(=O)/C(C#N)=C/c2ccccc2)sc2c1CCC2,inactive
24,COc1ccc2[nH]cc(CCNc3ncnc4ccc(-c5ccccc5CN(C)C)cc34)c2c1,inactive
25,Cc1ccc(NC(=O)Nc2sc3nc4n(c(=O)c3c2C)CCC(C)CC4)c(Cl)c1 (configuration not stated),inactive
26,COc1cccc(NC(=O)CCNS(=O)(=O)c2ccc3c(c2)oc(=O)n3C)c1,inactive
